# Assay results: PubChem BioAssay (EPA / NIEHS)
# Values joined by “and” are separate entries in the source; they are usually repeats but may differ in a detail not shown here. Identical values can stand only once. Results filed as inconclusive are left out. Active and inactive are the calls of the source. The calls were made as follows: active = hit-call score of the fitted dose curve at least 0.9, where 1 is the maximum; inconclusive = response in the unintended direction; inactive = score below 0.9.
# Legend:
# [1] = ACEA_AR_antagonist_AUC_viability: ACEA Biosciences xCELLigence Real-Time Cell Analysis on Androgen Receptor Antagonism for Viability (AID 2283776);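 also: area under impedance growth curve at 80 h after dosing as viability; hits lower the growth signal relative to DMSO meaning cytotoxicity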
# Procedure, shortened: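 Impedance read-out (RT-CES): area under growth curve at 80 h post-dose, loss of signal scored vs DMSO baseline. 22Rv1 cells; 8-pt 1:4 series, top 100 uM final, ≤0.5% DMSO; biological duplicate.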
# [2] = ACEA_ER_AUC_viability: ACEA Biosciences xCELLigence Real-Time Cell Analysis on Estrogen Receptor Agonism for Viability (AID 2283782);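 also: continuous compound exposure with impedance area under curve over 80 h; hit means loss of impedance signal meaning reduced cell growth or viability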
# Procedure, shortened: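 T-47D human breast cells in phenol red-free RPMI1640 with 10% charcoal-stripped FBS were dosed with an 8-point 1:4 dilution series from 100 uM top final concentration, in duplicate. Impedance-based growth was followed for 80 h; AUC analysed versus DMSO.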
# [3] = ACEA_AR_agonist_AUC_viability: ACEA Biosciences xCELLigence Real-Time Cell Analysis on Androgen Receptor Agonism for Viability (AID 2283775)
# Procedure, shortened: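 Read-out is area under the impedance curve at 80 h post-dose in 22Rv1 cells, with DMSO as baseline and signal loss taken as reduced viability. Compounds ran in duplicate from 100 uM final.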
# [4] = STM_H9_NormalizedViability: Cytotoxicity Assessment at 120 hours in the Stemina devTOX quickPredict H9 human embryonic stem cell (hESC)-based Assay (AID 2283784)
# Procedure, shortened: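 Undifferentiated H9 hESCs kept pluripotent were exposed to compound, with media and chemical replaced every 24h. CellTiter-Fluor protease-substrate fluorescence was background-corrected and normalized per plate to the 0.1% DMSO vehicle; signal loss indicates reduced viability.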
# AR (gene 367) = AR (gene 367) (UniProt P10275); assay: ACEA_AR_agonist_80hr: ACEA Biosciences xCELLigence Real-Time Cell Analysis on Androgen Receptor Agonism for Proliferation (AID 2283783);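 also: hits increase impedance growth signal above DMSO baseline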
# Description: ACEA_AR_agonist is a cell-based, single-readout assay that uses 22Rv1, a human prostate cancer cell line, with measurements taken at 80 hours after chemical dosing in a 384-well plate, although TO5 and TO6 (mc0.srcf) used a 96-well plate. Differences in plate size can be ignored given data normalization.ACEA_AR_agonist_80hr is one of two assay component(s) measured or calculated from the ACEA_AR assay. It is designed to make measurements of real-time cell-growth kinetics, a form of growth reporter, as detected with electrical impedance signals by Real-Time Cell Electrode Sensor (RT-CES) technology.Data from the assay component ACEA_AR_agonist_80hr was analyzed in the positive analysis fitting direction relative to DMSO as the negative control and baseline of activity. Using a type of growth reporter, measures of the cells for gain-of-signal activity can be used to understand the signaling at the pathway-level as they relate to the geneAR Furthermore, this assay endpoint can be referred to as a primary readout, because this assay has produced multiple assay endpoints where this one serves a signaling function. To generalize the intended target to other relatable targets, this assay endpoint is annotated to the nuclear receptor intended target family, where the subfamily is steroidal.
# The xCELLigence system Multi-E-Plate stations were used to measure the time-dependent response to chemicals. Each compound was tested in an eight-point, 1:4 serial dilution series starting at a maximum final concentration of 100 uM. A maximum starting concentration of 0.5% DMSO was present in the 100 uM chemical samples and was diluted along with the test article dilution series. The screen was performed in biological duplicate using two separate, 96-well, E-Plates 96 for each dilution series (n = 2). Positive controls (MG132 and testosterone) and a negative control (assay media) were tested in quadruplicate on each testing plate. […] Cellular responses were then recorded once every 5 min for the first 5 h, and once every hour for an additional 100 h.
# Sequence of AR (gene 367) (P10275 whole entry, looked up): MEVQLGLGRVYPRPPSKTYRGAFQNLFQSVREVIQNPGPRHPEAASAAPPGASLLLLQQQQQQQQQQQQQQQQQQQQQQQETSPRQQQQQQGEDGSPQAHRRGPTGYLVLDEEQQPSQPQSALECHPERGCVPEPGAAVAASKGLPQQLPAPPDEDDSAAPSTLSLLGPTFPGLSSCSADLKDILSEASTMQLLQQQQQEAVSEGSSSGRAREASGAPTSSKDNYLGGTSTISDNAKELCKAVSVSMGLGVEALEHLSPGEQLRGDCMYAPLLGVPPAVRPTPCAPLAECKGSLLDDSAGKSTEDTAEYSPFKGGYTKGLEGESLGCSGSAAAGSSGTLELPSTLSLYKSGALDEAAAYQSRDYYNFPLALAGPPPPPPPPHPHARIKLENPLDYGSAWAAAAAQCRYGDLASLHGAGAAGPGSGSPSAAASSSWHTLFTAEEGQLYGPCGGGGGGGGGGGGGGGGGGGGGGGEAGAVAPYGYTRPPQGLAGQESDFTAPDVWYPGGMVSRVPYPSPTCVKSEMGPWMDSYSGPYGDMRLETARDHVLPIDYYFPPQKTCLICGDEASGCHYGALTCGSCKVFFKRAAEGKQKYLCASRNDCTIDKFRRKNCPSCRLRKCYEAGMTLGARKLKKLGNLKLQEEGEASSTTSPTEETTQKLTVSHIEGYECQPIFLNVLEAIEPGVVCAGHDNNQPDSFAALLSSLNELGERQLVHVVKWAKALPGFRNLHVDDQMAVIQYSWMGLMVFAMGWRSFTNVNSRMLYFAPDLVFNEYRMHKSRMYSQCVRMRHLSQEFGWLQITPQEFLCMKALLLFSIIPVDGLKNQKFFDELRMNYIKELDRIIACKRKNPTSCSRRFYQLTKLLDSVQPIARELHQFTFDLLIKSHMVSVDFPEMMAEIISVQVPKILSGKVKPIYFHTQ
compound,measurement,setting,value
[Na+],outcome,[1],inactive
CCCCCCCCCCOC(=O)c1ccccc1C(=O)OCCCCCCCC,outcome,[1],inactive
CCC(C)C1CCCCC1=O (centres undefined),outcome,[1],inactive
same,outcome,[2],inactive
COC(=O)C(C)Oc1ccc(Oc2ncc(C(F)(F)F)cc2Cl)cc1 (centres undefined),outcome,[1],inactive
same,outcome,[2],inactive
C1CCCNCC1,outcome,[1],inactive
NC(N)=S,outcome,[1],inactive
CC(C)C(=O)c1ccccc1,outcome,[1],inactive
same,outcome,[2],inactive
O=C1OC2(c3ccc(O)cc3Oc3cc(O)ccc32)c2ccccc21,outcome,[1],inactive
CC(=O)c1ccc2ccccc2c1,outcome,[1],inactive
CC(=O)Nc1cc(S(=O)(=O)O)cc2cc(S(=O)(=O)O)c(N=Nc3ccccc3)c(O)c12,outcome,[1],inactive
C1=COCCC1,outcome,[1],inactive
same,outcome,[2],inactive
O=c1cc(-c2ccc(O)cc2)oc2cc(O)cc(O)c12,AC50,[1],6.43 µM (active)
O=S(=O)(O)c1cc(S(=O)(=O)O)c2c(N=Nc3ccccc3)c(O)ccc2c1,outcome,[1],inactive
CC(C)(C)C1CCC(O)CC1 (centres undefined),outcome,[3],inactive
same,outcome,[2],inactive
O=C(c1ccc(OCCN2CCCCC2)cc1)c1c(-c2ccc(O)cc2)sc2cc(O)ccc12,AC50,[1],21.7 µM (active)
same,AC50,[2],11.1 µM (active) and 17.8 µM (active) and 18 µM (active)
CC(O)CNCC(C)O (centres undefined),outcome,[1],inactive
CCCCCCCC(=O)N(C)C,outcome,[1],inactive
COc1ccccc1O,outcome,[1],inactive
CCCCCCC(C)O (centres undefined),outcome,[1],inactive
CCCCCCOc1ccc(O)cc1,AC50,[1],10.4 µM (active)
same,AC50,[2],67.3 µM (active)
O=Cc1ccccc1O,outcome,[1],inactive
C=CC(O)CCCCC (centres undefined),outcome,[1],inactive
C=CCCCCCCCCC(=O)OCC,outcome,[1],inactive
same,outcome,[2],inactive
CCC(=O)OC(C)(C)C1CC=C(C)CC1 (centres undefined),outcome,[1],inactive
same,outcome,[2],inactive
CC(CCO)CC(C)(C)C (centres undefined),outcome,[1],inactive
same,outcome,[2],inactive
CCO[Si](CC)(OCC)OCC,outcome,[3],inactive
same,outcome,[2],inactive
CCCO[Si](OCCC)(OCCC)OCCC,outcome,[1],inactive
c1ccc(OCCOc2ccccc2)cc1,outcome,[1],inactive
same,outcome,[2],inactive
O=C(O)CS,outcome,[1],inactive
same,outcome,[2],inactive
CCCC[N+](C)(CCCC)CCCC,outcome,[3],inactive
same,outcome,[2],inactive
O=C(O)c1ccccc1O,outcome,[3],inactive
same,AC50,[4],7090 µM (active)
CC(C)N(c1ccccc1)C(C)C,outcome,[1],inactive
CC/C=C/CCCCCCCCCCOC(C)=O,outcome,[2],inactive
CCCCOCCOCCOCCO,outcome,[1],inactive
same,outcome,[4],inactive
CC/C=C\CCCCO,AC50,[2],50 µM (active)
CCCC1CCOC(C)S1 (centres undefined),outcome,[2],inactive
CCC(C)(C)C1CCC(=O)CC1,outcome,[1],inactive
same,outcome,AR (gene 367),inactive
CCCCCCCCOC(C)=O,outcome,[1],inactive
same,outcome,[2],inactive
CC/C=C\CCCCCCCCCCOC(C)=O,outcome,[2],inactive
NS(=O)(=O)c1cc(C(=O)O)c(NCc2ccco2)cc1Cl,outcome,[2],inactive
O=C(O)C(F)(F)OC(F)(F)C(F)(F)OC(F)(F)C(F)(F)C(F)(F)C(F)(F)F,outcome,[2],inactive
NC(=O)c1c(Cl)cccc1Cl,outcome,[2],inactive
Cc1ccc(C(C)(C)O)cc1,outcome,[2],inactive
N=C1N=C(N)c2ccccc21,AC50,[2],74 µM (active)
O=C1OCc2ccccc21,outcome,[2],inactive
CC1COC(=O)O1 (centres undefined),outcome,[1],inactive
same,outcome,[2],inactive
same,outcome,AR (gene 367),inactive
CC(=O)CCC=C(C)CCC=C(C)C,AC50,[2],63.6 µM (active)
CC(=O)CC(C)(C)C1CCCCC1,outcome,[2],inactive
c1ccc2scnc2c1,outcome,[2],inactive
NCCCOCCOCCOCCCN,AC50,[2],86.7 µM (active)
CC(=O)CCc1ccc(O)cc1,outcome,[2],inactive
CCCCCCCCCCCCOCCOS(=O)(=O)O,outcome,[1],inactive
same,AC50,[2],84.1 µM (active)
O=S(=O)(O)c1cc(O)c(O)c(S(=O)(=O)O)c1,outcome,[2],inactive
CCOC(=O)CC(C)C,outcome,[2],inactive
COC(=O)c1ccc(C(=O)OC)cc1,outcome,[1],inactive
same,outcome,[2],inactive
same,outcome,[4],inactive
CCOc1ccc(NC(C)=O)cc1,outcome,[2],inactive
C=C(C)C(=O)OCCOCCOC(=O)C(=C)C,AC50,[2],21.2 µM (active)
CCc1cccc(O)c1,outcome,[1],inactive
same,outcome,[2],inactive
[Cu+],outcome,[2],inactive
C=C1CC/C=C(\C)CC[C@@H]2[C@@H]1CC2(C)C,outcome,[2],inactive
O=C(Nc1cccc(Cl)c1)OCC#CCCl,AC50,[2],56.3 µM (active)
CN(C)C,outcome,[2],inactive
O=[N+]([O-])c1cc(N(CCO)CCO)ccc1NCCO,outcome,[2],inactive
CC(C)(CO)CO,outcome,[1],inactive
same,outcome,[2],inactive
same,outcome,AR (gene 367),inactive
CCCCCCCCCCCCCC(=O)OCC,AC50,[2],50 µM (active)
CC(C)=CCCC(C)=CC(=O)O,outcome,[2],inactive
C=CCOCC(O)CO (centres undefined),outcome,[2],inactive
C=C(C)C(=O)OCCC[Si](OC)(OC)OC,outcome,[2],inactive
